# MEKK2mut PB1 HTS = signal of MEK5 binding to mutant human MEKK2 PB1 domain; bead flow cytometry, Alexa488-MEK5 binding to MEKK2 mutant; percent response, % at 10 µM; 290,000 tested, 0.35% active; AID 1530; in the data active = percent response above about 24%, passing the limit was not always enough
# MEKK2wt PB1 HTS = raises or lowers MEK5 binding to wildtype human MEKK2 PB1 domain | AID 1531 | bead flow cytometry, Alexa488-MEK5 binding to MEKK2 WT; actives lie on both sides | binding response (% of control), % at 10 µM | 290,000 tested, 1.1% active; in the data active = binding response below about 67% or above about 130%
# SKN-1 inh = inhibitors of C. elegans SKN-1 | inhibition, % at 21.8 µM | C. elegans VP596 Pgst-4::GFP/RFP ratio, acrylamide-induced, 24 h | 360,000 tested, 0.49% active;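 active = interference check ratio from 0.5 to 1.5 plus GFP to RFP signal ratio inhibition reaching or exceeding a fixed threshold, cut at about 30% in these data, passing the limit was not always enough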
# NRP1-CendR mod = NRP-1/CendR interaction modulation | O14786 | FAM-RPARPAR peptide binding to NRP-1, fluorescence polarization | inhibition, % at 25 µM | 360,000 tested, 0.85% active;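 active = inhibition or corrected inhibition above about 18%, plus a signal ratio from 0.5 to 1.5, limit read from the data, passing the limit was not always enough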
# Target sequence (O14786 whole entry, looked up): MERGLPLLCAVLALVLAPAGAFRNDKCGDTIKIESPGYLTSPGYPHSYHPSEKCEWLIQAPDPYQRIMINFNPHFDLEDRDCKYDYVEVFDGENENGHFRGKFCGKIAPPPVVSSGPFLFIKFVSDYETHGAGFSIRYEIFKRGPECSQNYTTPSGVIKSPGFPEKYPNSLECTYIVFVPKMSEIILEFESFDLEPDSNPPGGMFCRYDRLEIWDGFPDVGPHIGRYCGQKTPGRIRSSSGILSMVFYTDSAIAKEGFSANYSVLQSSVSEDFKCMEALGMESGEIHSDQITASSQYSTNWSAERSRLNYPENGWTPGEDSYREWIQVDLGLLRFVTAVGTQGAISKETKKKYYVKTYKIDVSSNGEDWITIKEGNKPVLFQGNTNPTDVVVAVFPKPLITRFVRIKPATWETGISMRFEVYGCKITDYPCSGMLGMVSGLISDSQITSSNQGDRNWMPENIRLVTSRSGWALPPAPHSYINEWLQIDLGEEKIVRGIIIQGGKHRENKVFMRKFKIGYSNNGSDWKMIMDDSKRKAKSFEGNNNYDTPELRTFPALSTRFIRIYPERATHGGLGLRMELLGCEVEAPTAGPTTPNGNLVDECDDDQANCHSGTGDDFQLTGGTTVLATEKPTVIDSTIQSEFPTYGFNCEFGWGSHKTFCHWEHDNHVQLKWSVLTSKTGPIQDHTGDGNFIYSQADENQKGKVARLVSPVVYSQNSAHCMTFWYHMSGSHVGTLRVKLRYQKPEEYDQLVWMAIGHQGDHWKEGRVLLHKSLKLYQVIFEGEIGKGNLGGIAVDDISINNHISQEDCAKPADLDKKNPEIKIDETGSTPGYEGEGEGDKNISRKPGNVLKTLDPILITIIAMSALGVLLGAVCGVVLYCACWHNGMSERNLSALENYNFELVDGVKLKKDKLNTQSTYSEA
# MEKK3 PB1 HTS = raises or lowers MEK5 binding to the human MEKK3 PB1 domain | Q99759 | bead-based flow cytometry, Alexa488-MEK5 binding to MEKK3; actives lie on both sides; 0 = blocked by unlabeled MEK5, 100 = vehicle | AID 1529 | 290,000 tested, 1.4% active | binding response (% of control), % at 10 µM;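 active = binding response more than 3 SD above or below the average of its plate-row segment, actives on both sides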;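 also: Alexa488 bead fluorescence after subtracting the streptavidin-only scavenger bead signal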
# MEKK2wt confirm = raises or lowers MEK5 binding to wildtype human MEKK2, retest | shares compounds with MEKK3 PB1 HTS | binding response (% of control), % at 10 µM | 5,900 tested, 2.4% active | bead flow cytometry, Alexa488-MEK5 binding to MEKK2 WT; actives lie on both sides; in the data active = binding response below about 16% or above about 210%; inactive = in between
# MEKK2mut-MEK5 = signal of MEK5 binding to mutant human MEKK2, retest. 5,900 tested, 2% active. AID 1893. shares compounds with MEKK3 PB1 HTS. percent response, % at 10 µM. bead flow cytometry, Alexa488-MEK5 binding to MEKK2 mutant; in the data active = percent response mostly above about 71%, no sharp cut-off; inactive = mostly below about 38%;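 also: higher means compound restores mutant binding toward wildtype level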
# MEKK3 confirm = confirmation of inhibitors of MEK5 binding to human MEKK3 | shares compounds with MEKK3 PB1 HTS | binding response (% of control), % at 10 µM | bead flow cytometry, Alexa488-MEK5 binding to MEKK3; hits give low values | 5,900 tested, 1.8% active;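 active = binding response below 72% of control, or above a set upper limit, though filed actives all read lower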;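 also: 100% = DMSO only wells and 0% = binding blocked by excess unlabeled MEK5; lower values mean stronger disruption of MEK5 binding to MEKK3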
# The depositor's hits bear a star; · = no result given; [ ] = another dose, or the depositor's remark. Compounds with a hit are over-represented: about 3.2% of the library has one in this group of screens.
SMILES,MEKK2mut PB1 HTS,MEKK2wt PB1 HTS,SKN-1 inh,NRP1-CendR mod,MEKK3 PB1 HTS,MEKK2wt confirm,MEKK2mut-MEK5,MEKK3 confirm
O=C(CCc1[nH]c2ccccc2c1Sc1ccccc1)NCCO,3,98,0,-3,67*[inhibitor],99,-3,104
COc1ccc(C(=O)CSc2nc(-c3ccccn3)nc(C)c2Cl)cc1,23,114,-3,-12,128*,107,6,104
O=C(O)c1ccccc1-c1ccccc1C(=O)Nc1ccc2c(c1)CCC2,3,105,4,8,101,·,·,·
CCOC(=O)C1CCCN(C(=O)c2ccc3c(c2)C(C)(C)CCC3(C)C)CC1 (stereo not drawn),·,·,16,8,·,·,·,·
CC(=O)Nc1ccc(-c2csc(NCc3ccccc3)n2)cc1,-3,98,13,-5,102,·,·,·
O=C1C(C=NCCCN2CCOCC2)=C(O)c2ccccc21,4,102,0,4,100,·,·,·
CCC(c1nc2ccccc2c(=O)n1CCCn1ccnc1)N1C(=O)c2ccccc2C1=O (stereo not drawn),-12,85,5,4,77*[inhibitor],101,-2,103
O=C1CSC(=S)N1N=Cc1ccc2c(c1)OCO2,·,·,-10,-5,·,·,·,·
CCc1ccccc1NC(=O)CN1CCN(C(=O)CCC(=O)N2CCC(c3ccccc3)=N2)CC1,·,·,-2,8,·,·,·,·
C[C@@H]1CN([C@H](C)CO)C(=O)c2cc(Br)cnc2O[C@@H]1CN(C)Cc1ccc(-c2ccccc2)cc1,·,·,10,-7,·,·,·,·
COCCn1c(N)c(N(Cc2ccccc2)C(=O)CSCC(=O)Nc2ccc(OC)cc2)c(=O)[nH]c1=O,·,·,2,-14,·,·,·,·
CCN(CC)CCCNC(=S)N1CCN(c2nc(-c3ccccc3)cs2)CC1,23,143*,7,2,103,129,45,108
CN1CCc2c(sc3c2C(=O)NC(c2cn(Cc4ccccc4)c4ccccc24)N3)C1 (stereo not drawn),66*,182*,6,-121,92,240*,107*,109
CCOC(=O)C1CCN(C(=O)c2ccc(Cl)c(S(=O)(=O)N3CCOCC3)c2)CC1,3,101,2,-10,101,·,·,·
N#CCc1ccc(NC(=O)CSc2nnc(C3CC3)n2C2CC2)cc1,·,·,-13,15,·,·,·,·
O=c1c2cc(NC(=S)NCCCN3CCC(Cc4ccccc4)CC3)ccc2nc2n1CCCCC2,14,149*,-7,0,107,154,28,111
CC(C)CNC(=O)CN1C(=O)NC(Cc2c[nH]c3ccccc23)C1=O (stereo not drawn),-27,76,-6,0,67*[inhibitor],110,9,105
O=C(Cn1cc2c(n1)CCCC2)NCCCN1CCCC1,2,134*,17,-3,102,113,4,94
CC1CCN(S(=O)(=O)c2ccc(NC(=O)CN3CCCC(C)C3)cc2)CC1 (stereo not drawn),-22,24*[inhibitor],-10,-6,15*[inhibitor],99,2,100
Cc1ccc(S(=O)(=O)c2nnn3c2nc(NCCCN2CCCC2=O)c2ccccc23)cc1C,2,103,-1,8,103,·,·,·
N/C(=N\N=C/c1ccc(Br)cc1)N/N=C\c1ccc(Br)cc1,102*,215*,26,3,110,129,21,105
O=C(NNC(=O)C1CC(c2cccnc2)=NO1)Nc1ccccc1F (stereo not drawn),95*,31*,-2,5,105,98,-1,97
C=CCn1c(=O)/c(=C2/Sc3ccccc3N2CC)s/c1=C1/C(=O)NN=C1C,-10,57*[inhibitor],·,·,76,104,1,104
CC(O)(c1ccc(F)c(F)c1)c1nc(-c2cccc3cccnc23)cs1 (stereo not drawn),·,·,28,3,·,·,·,·
COC(=O)c1ccc(CN(c2ccccn2)S(=O)(=O)c2ccccc2)cc1,9,126,-6,-4,132*,94,-5,99
CSc1nc2c(c(=O)[nH]1)C(c1ccccc1)C1=C(CC(C)(C)CC1=O)N2 (stereo not drawn),4,121,10,0,131*,104,4,111

# Source: PubChem
